# Laboratory results: PubChem BioAssay AID1468 (National Center for Advancing Translational Sciences (NCATS), 2008)
# Screen size: about 280,000 compounds; about 1,100 (0.39%) were called active. Not shown: some 7% with an inconclusive outcome. This is one part of a sample in which actives are shown more often than they occur. Unmarked numbers belong to inactive results. Calls follow the shape of the dose curve; as a rule, active = well fitted inhibition curve with a large enough effect; inconclusive = small, poorly fitted or top-dose-only effect, or effect the other way; inactive = flat fitted curve, though single readings scatter.
# Target: Microtubule-associated protein tau (Homo sapiens) (UniProt P10636)
# Sequence (P10636 561-689 P618L limits assumed): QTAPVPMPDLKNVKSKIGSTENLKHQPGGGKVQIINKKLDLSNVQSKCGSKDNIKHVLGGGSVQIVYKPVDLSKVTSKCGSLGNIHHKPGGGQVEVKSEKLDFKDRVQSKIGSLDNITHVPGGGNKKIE
# Assay: qHTS for Inhibitors of Tau Fibril Formation, Fluorescence Polarization; also: nearly all actives have a fitted effect of over 55% in size
# Settings: K18 P301L tau heparin fibrillization, Alexa594 FP, 6 h; series mostly up to 57.7 µM; activity, negative = inhibition: at the top concentration
# Excerpt: NIH Molecular Libraries Probe Production Network [MLPCN]
# NIH Chemical Genomics Center [NCGC]
# Assay Provider: Carlo Ballatore, University of Pennsylvania
# The microtubule-associated protein tau is an abundant protein in the axons of neurons that stabilizes microtubules. With its ability to modulate microtubule dynamics, tau contributes directly or indirectly, to key structural and regulatory cellular functions. Particularly important is the influence tau exerts on axonal transport, which allows signaling molecules, trophic factors and other essential cellular constituents to travel along the axons. Under pathological conditions, tau becomes sequestered into insoluble aggregates called neurofibrillary tangles. This phenomenon is believed to have pathological consequences by promoting axonal transport deficits that ultimately lead to synaptic dysfunction and neuronal loss. To identify inhibitors of tau aggregation, a heparin-induced tau fibril formation assay was used that employed a recombinantly expressed fragment of tau, K18 (Q242-E372), bearing a P301L mutation (Gustke et al. 1994; Hong et al. 1998).
# Gustke, N., B. Trinczek, et al. (1994). "Domains of tau protein and interactions with microtubules." Biochemistry 33(32): 9511-22.
# Hong, M., V. Zhukareva, et al. (1998).
# Li, W. and V. M. Lee (2006). "Characterization of two VQIXXK motifs for tau fibrillization in vitro." Biochemistry 45(51): 15692-701.
# von Bergen, M., S. Barghorn, et al. (2001). "Mutations of tau protein in frontotemporal dementia promote aggregation of paired helical filaments by enhancing local beta-structure." J Biol Chem 276(51): 48165-74.
# NCGC Assay Protocol Summary:
# For screening, 2 uL/well human K18 P301L (15 uM unlabeled and 0.24 uM Alexa 594-labeled tau final concentrations) in reagent buffer (100 mM sodium acetate pH 7) was dispensed into black solid 1536-well plates (Grenier) using a solenoid-based dispenser. Following transfer of 23 nL compound or DMSO vehicle by a pin tool, 2 uL/well heparin (20 uM final concentration) in reagent buffer was added and the plate centrifuged 15 s at 1000 RPM. Plates were incubated 6 hr at 37 C and then 1 uL/well ThT (30 uM final concentration) was added. After a 1 hr ambient incubation, the plates were read by an Envision (Perkin Elmer) to monitor Alexa 594 FP (555 nm excitation and 632 nm emission).
# Keywords: NIH Roadmap, MLPCN, MLI, MLSMR, NCGC, qHTS, tau, tauopathies, Alzheimer's disease, fibril, neurodegeneration, aggregation
# % is scaled to controls: 0 for no effect and ±100 for the full control effect; potency is read from the fitted curve at half-maximal effect.
Structure (SMILES),Potency,"activity, negative = inhibition [%]"
CN(C)[C@@H]1C(=O)C(C(N)=O)=C(O)[C@@]2(O)C(=O)C3=C(O)c4c(O)cccc4[C@@](C)(O)C3CC12 (stereo not given in full),,-1.29
c1ccc2sc(SNC3CCCCC3)nc2c1,,2.44
CCCN(C/C=C/I)C1CCc2ccc(O)cc2C1 (stereo not given),,-3.39
CO[C@@H]1C[C@@H](C[C@H]2CC[C@H](C)[C@@H]([C@@H](C)C(=O)O)O2)O[C@]2(O[C@](C)([C@H]3CC[C@@](C)(C4OC([C@H]5O[C@@](O)(CO)[C@H](C)C[C@@H]5C)C[C@@H]4C)O3)C[C@H]2C)[C@@H]1C (stereo not given in full),,-0.541
CC[N+](C)(CC)CCC[n+]1c(-c2ccccc2)c2cc(N)ccc2c2ccc(N)cc21,6.31 µM (active),
